Structures are written as SMILES.

A short description of the assay: binders of probe aHhip on microarray, primary screen, stem cell growth factor project, biochemical, small-molecule microarray, fluorescence 635/667 (AID 1087).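 Further: score merges spot fluorescence at 667nm with spot signal to noise ratio.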 Particulars: higher = more signal.
`O=C1NCC(=O)N2[C@@H]1C[C@@H](C(=O)O)[C@H]2c1cccc(OCCO)c1` yielded a composite z-score of 3.89.
Then `COCCOC(=O)N1C(=O)[C@@]2(c3cc(C#CC4(O)CCCCCC4)ccc31)[C@H](c1ccc(O)cc1)N1[C@H](c3ccccc3)[C@H](c3ccccc3)OC(=O)[C@H]1[C@@H]2C(=O)Nc1nc2ccccc2s1`, with 0.468; and `COCCOC(=O)N1C(=O)[C@@]2(c3cc(C#CCNC(N)=O)ccc31)[C@H](C(=O)NC[C@H](O)c1ccccc1)[C@H]1C(=O)O[C@H](c3ccccc3)[C@H](c3ccccc3)N1[C@@H]2c1ccccc1OCCO`, with -0.113.
The compound `O=C(NCc1ccccc1)[C@@]1(CCS(=O)(=O)c2ccccc2)N=C(c2ccc(OCCCO)cc2)O[C@H]1c1ccccc1` had a composite z-score of 0.0274.

These data come from PubChem BioAssay.
